The values that follow come from PubChem BioAssay.

Torsin-1A (Homo sapiens), sequence (O14656 whole entry, looked up): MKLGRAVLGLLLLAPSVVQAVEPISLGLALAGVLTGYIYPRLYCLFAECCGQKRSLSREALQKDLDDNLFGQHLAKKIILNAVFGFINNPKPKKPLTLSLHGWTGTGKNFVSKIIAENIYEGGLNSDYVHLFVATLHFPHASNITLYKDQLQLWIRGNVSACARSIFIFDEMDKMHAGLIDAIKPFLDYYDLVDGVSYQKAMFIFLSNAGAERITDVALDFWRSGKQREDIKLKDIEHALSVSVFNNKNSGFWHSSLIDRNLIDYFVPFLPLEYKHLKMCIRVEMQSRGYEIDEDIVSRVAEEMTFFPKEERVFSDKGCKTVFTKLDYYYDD

The assay concerns the target Torsin-1A (Homo sapiens) (UniProt O14656). Nature of the assay: torsin A binders from cell lysate, primary screen, small-molecule microarray, wild-type, 635/667 nm (AID 1149). To be noted: COS7 hTOR1A-WT lysate, 635 nm fluorescence, higher = more signal.
For the molecule `C[N+](C)(C)CCCCNC(=O)[C@H]1C[C@H]2C(=O)N3CCC[C@H]3C(=O)N2[C@H]1c1ccc(O)cc1`, the composite z-score turned out to be 1.84.
`O=S(=O)(NCCCO)c1ccc(Br)cc1` returned a composite z-score of 0.729.
`Cc1ccc(S(=O)(=O)N2CC(C(=O)O)=CCC2c2ccccc2)cc1` (stereo not given) gave a composite z-score of 1.08.
The result for `C=CCOC(=O)[C@H]1[C@@H]2C(=O)O[C@@H](c3ccccc3)[C@@H](c3ccccc3)N2[C@@H](c2ccc(OCCOC(=O)[C@@H]3C[C@@H]4C(=O)NCC(=O)N4[C@@H]3c3ccc(O)cc3)cc2)[C@]12C(=O)Nc1ccc(I)cc12` reads 1.02; that for `CC(=O)NCCCC[C@@H]1NC(=O)[C@@H]2C[C@H](C(=O)NCCCCCC[N+](C)(C)C)[C@H](c3cccc(OCCO)c3)N2C1=O`, 0.964.
The result for `C/C=C/[C@H](CCn1cc([C@H](O)c2ccccc2)nn1)[Si](C)(C)c1ccc(OC)cc1` reads 0.0596; that for `CCCNC(=O)[C@@]1(C)c2ccccc2C(=O)N(Cc2cc(C(F)(F)F)cc(C(F)(F)F)c2)[C@H]1c1ccc(CO)cc1`, -0.0659.
The molecule `C=C(CCCC)/C(=C/C[C@H](OC(C)=O)c1ccc(CO)o1)c1cc(C(=O)OC)ccc1OC` registered a composite z-score of 0.206.
For the molecule `C=CCCN(CC#C[C@H]1Oc2ccccc2S(=O)(=O)N2CCC[C@@H]12)S(=O)(=O)c1ccc(C)cc1`, the composite z-score worked out at 0.554.
Molecule `CN1C(=O)C2C=CC(C(O)C(c3ccccc3)c3ccccc3)N(Nc3ccccc3)C2C1=O` (stereo not given) had a composite z-score of 0.096.
On to `O=C1OCCC/C=C\[C@H]2OC34C=CCN(CCN5CCOCC5)C(=O)[C@H]3N(CCO)C(=O)[C@@H]4C12` (stereo not given in full), for which the composite z-score was -0.176.
In the case of `COCCOC(=O)N1C(=O)[C@@]2(c3cc(C#CC4(O)CCCCCC4)ccc31)[C@H](c1ccc(O)cc1)N1[C@H](c3ccccc3)[C@H](c3ccccc3)OC(=O)[C@H]1[C@@H]2C(=O)N1CCc2cc(OC)c(OC)cc2C1`, the composite z-score was -0.576.
Consider `COCCn1c(C(=O)N2CCCC2)cc2c1C[C@H]1CN(C(=O)c3ccccc3)[C@@](Cc3ccc(OC)cc3)(C(=O)OC)[C@@H]21`, for which the composite z-score is -0.141.
`Cc1cc(C)c(C(O)C2C=CC3C(=O)NC(=O)C3N2Nc2ccccn2)c(C)c1` (stereo not given) registered a composite z-score of -0.145.
The result for `CC(c1ccccc1)C(O)C1C=CC2C(=O)N(Cc3ccccc3)C(=O)C2N1n1cnnc1` (stereo not given) reads 0.327; that for `O=C(NCC(O)CO)[C@@]1(Cc2ccccc2)N=C(c2ccc(OCCCO)cc2)O[C@H]1c1ccccc1` (stereo not given in full), 0.477; that for `CC(c1ccccc1)C(O)C1C=CC2C(=O)N(c3ccccc3)C(=O)C2N1Nc1ccccc1F` (stereo not given), -0.468.
The result for `C=CC[C@@]1(C(=O)NCc2ccccc2)N=C(c2ccc(OCCCO)cc2)O[C@@H]1c1ccccc1CN=[N+]=[N-]` reads -0.805; that for `C=CCN1C(=O)[C@]2(Cc3ccccc31)N=C(c1ccc(OCCCO)cc1)O[C@@H]2c1ccccc1`, 0.154.
As for `CCCCC(=O)N(Cc1ccccc1F)[C@@H]1CC(C(=O)NCCO)=C[C@H](Oc2c(I)cc(CO)cc2OC)[C@H]1O`, the composite z-score stood at 1.68.
As for `Cc1c(NC(=O)/C(C#N)=C/C=C/c2ccccc2)c(=O)n(-c2ccccc2)n1C`, the composite z-score was 0.172.
In turn, `CC(C)(C)OC(=O)CC[C@]1(C(=O)NCC(O)CO)N=C(c2ccc(OCCCO)cc2)O[C@H]1c1ccccc1CN=[N+]=[N-]` (stereo not given in full) gave a composite z-score of 0.399.
The result for `CCCC[C@@H]1C[C@H]1[C@@H](NC(=O)c1ccco1)c1ccccc1` reads -3.91.
On to `NC(=O)NCC#Cc1ccc2c(c1)[C@]1(C(=O)N2)[C@H](c2ccccc2OCCO)N2[C@H](c3ccccc3)[C@H](c3ccccc3)OC(=O)[C@H]2[C@@H]1C(=O)N1CCCCCCC1`, for which the composite z-score was 2.04.
`C=C(COC)C(=O)CC[C@H](OC(=O)c1cccnc1)c1ccccc1OCCO` showed a composite z-score of 0.519.
The result for `C=C(C(=O)CC[C@@H](OC(=O)c1cccnc1)c1ccc(CO)o1)C(C)C` reads 0.787; that for `O=C1O[C@H](c2ccccc2)[C@H](c2ccccc2)N2[C@H]1[C@@H](C(=O)Nc1nc3ccccc3s1)[C@]1(C(=O)Nc3ccc(C#CC4=CCCCC4)cc31)[C@H]2c1ccc(OCCO)cc1`, 0.0608.
`COCCOC(=O)N1C(=O)[C@@]2(c3cc(C#Cc4ccc(OC)cc4)ccc31)[C@H](C(N)=O)[C@H]1C(=O)O[C@H](c3ccccc3)[C@H](c3ccccc3)N1[C@@H]2c1ccc(O)cc1` yielded a composite z-score of -1.2.
With `CN1C(=O)C2C(C1=O)C1C=C(c3ccc(CO)cc3)C2C(C2CC2)N1Cc1sc2ccccc2c1Cl` (stereo not given) the figure was 1.08; with `CC1CC/C=C\[C@H]2OC34C=CCN(Cn5nnc6ccccc65)C(=O)[C@H]3N(CCCO)C(=O)[C@@H]4C2C(=O)O1` (stereo not given in full), -1.89.
